Experimental findings from PubChem BioAssay (NCATS) are described below.

Records with an inconclusive call do not appear. A call without a number means that no potency is given here. Values without a mark were called inactive. The source made the active and inactive calls. The call rests on the fitted dose curve; in most records, active means well fitted inhibition curve with a large enough effect; inconclusive means small, poorly fitted or top-dose-only effect; inactive means flat fitted curve, though single readings scatter.

For this assay, the target named is Aldehyde dehydrogenase, mitochondrial (Homo sapiens) (UniProt P05091). Kind of assay: qHTS for Inhibitors of the Aldehyde Dehydrogenase Family (ALDH2) Primary screen (AID 2061308). Further: nearly all actives have a fitted effect of over 55% in size. Conditions: ALDH2 enzyme inhibition qHTS, 1536-well; series mostly up to 56 µM. (In general: Quantitative high-throughput screening tests each substance at several concentrations.)
As to `COC1C(O)C(OC2CCC3(C=O)C(CCC4C3CCC3(C)C(C5=CC(=O)OC5)CCC43O)C2)OC(C)C1OC1OC(CO)C(O)C(O)C1O` (stereo not given), the Potency result is “inactive”.
Still for that read-out and setting: next, `O=C(Nc1nnc(-c2cccs2)o1)c1ccc(Cl)cc1`: “inactive”; `Oc1ccc2c3c1O[C@H]1c4[nH]c5c(N=C=S)cccc5c4C[C@@]4(O)[C@@H](C2)N(CC2CC2)CC[C@]314`: “inactive”; `COc1cccc(CNc2ccc(S(=O)(=O)Nc3ccc4ccccc4c3)cc2)c1O`: “inactive”.
Turning to `Cn1cc(P(=S)(c2ccccc2)c2ccccc2)c2ccccc21`, the Potency result was “inactive”.
Take `Cc1cccc(-n2cnc3cc(C(=O)N4CCCC(C)C4)ccc32)c1` (stereo not given): the Potency entry is “inactive”.
In the case of `C[C@]12CC[C@H](O)C[C@H]1CC[C@@H]1[C@@H]2[C@H](O)C(=O)[C@]2(C)[C@@H](c3ccc(=O)oc3)CC[C@]12O`, the Potency result is “inactive”.
On the same count and under the same terms, next, `CCOc1ccc(CCNC(=O)c2cc3ccccc3n2Cc2ccccn2)cc1OCC`: “inactive”.
For the compound `Cc1ccccc1C(=O)N1CCc2cc(N3CCC(NC(=O)Cc4ccccc4)C3)ccc21` (stereo not given), the Potency result was “inactive”.
For `CC[C@H](C)[C@H](NC(=O)[C@H]1CCCCN1C)C(=O)N(COC(=O)CC(C)C)[C@H](C[C@@H](OC(C)=O)c1nc(C(=O)N[C@@H](Cc2ccc(O)cc2)C[C@H](C)C(=O)O)cs1)C(C)C`, the activity change, negative = inhibition was -2.41% [at 1.12 µM].
As for `CCOc1ccc(CCNC(=O)c2cc3ncccc3n2Cc2cccc(C)c2)cc1OCC`, the Potency result was “inactive”.
On the same count and under the same terms, the result for `N#Cc1ccc(NC(=O)Nc2nnc(-c3ccncc3)s2)cc1Cl` reads “inactive”; that for `O=S(=O)(Nc1cccc2ccncc12)c1ccc(NCc2cccc(Cl)c2O)cc1`, “inactive”.
`Oc1ccc2c(c1)C13CCCC[C@H]1[C@@H](C2)N(CC1CCC1)CC3`: the Potency result is “inactive”.
Same read-out and setting: next, `Cc1cc(-c2nnc3n2CCCCC3)c(C)n1-c1ccc(C(C)(C)C)cc1`: “inactive”; `C[C@]12CC[C@@H](O)C[C@@H]1CC[C@@H]1[C@@H]2CC[C@]2(C)C(=O)[C@@H](Br)C[C@@H]12`: “inactive”.
For `Cn1cc(Cl)c(C2N=C(Nc3nc4ccccc4o3)NC3=C2C(=O)CCC3)n1` (stereo not given), the Potency result was “inactive”.
The same measure, in the same setting: next, `Cc1sc2c(c1C)C(c1ccc(Cl)cc1)=N[C@@H](CC(=O)Nc1ccc(O)cc1)c1nnc(C)n1-2`: “inactive”.
As for `CN1C(=O)c2ccccc2NC(=O)C1Cc1ccccc1` (stereo not given), the Potency entry is “inactive”.
On the same count and under the same terms, the result for `Cc1ccc2nc(NC3=NC(c4[nH]ncc4Cl)C4=C(CCCC4=O)N3)oc2c1` (stereo not given) reads “inactive”.
Same read-out and setting: the result for `C[C@]12CC[C@H](O)C[C@H]1CC[C@@H]1[C@@H]2[C@H](O)C[C@]2(C)[C@@H](c3ccc(=O)oc3)CC[C@]12O` reads “inactive”.
In the case of `CC(=O)Nc1ncc(S(=O)(=O)N2CCOCC2)s1`, the Potency entry was “inactive”.
Still for that read-out and setting: next, `C[C@H]1CC[C@@H]2[C@@H](C)[C@H]3[C@H](C[C@H]4[C@@H]5CC=C6CC(O[C@@H]7O[C@H](CO)[C@@H](O)[C@H](O[C@@H]8O[C@H](CO)[C@@H](O)[C@H](O)[C@H]8O)[C@@H]7O[C@@H]7O[C@@H](C)[C@H](O)[C@@H](O)[C@H]7O)CC[C@]6(C)[C@H]5CC[C@]34C)N2C1` (stereo not given in full): “inactive”; `CO[C@H]1C[C@H](O[C@H]2CC[C@]3(CO)[C@H]4CC[C@]5(C)[C@@H](C6=CC(=O)OC6)CC[C@]5(O)[C@@H]4CC[C@]3(O)C2)O[C@H](C)[C@H]1O`: “inactive”; `C/C=C1/CN2CC[C@]34C(=Nc5ccccc53)[C@@H]2C[C@@H]1[C@H]4C(=O)OC`: “inactive”.
For the compound `C[n+]1cc(P(=S)(c2ccccc2)c2ccccc2)n2ccccc21`, the Potency result was “inactive”.
For the compound `COC(=O)c1nc(-c2cccc3ccccc23)oc1OC`, the Potency entry is “inactive”.
The same measure, in the same setting: next, `Cc1cc(-c2nnc3n2CCCCC3)c(C)n1-c1ccc(Cl)cc1`: “inactive”.
As for `C=C[C@H]1[C@H](O[C@@H]2O[C@H](CO)[C@@H](O)[C@H](O)[C@H]2O)OC=C2C(=O)OCC[C@H]21`, the Potency result is “inactive”.
Still for that read-out and setting: next, `CC(=O)OC[C@]12C[C@H](OC(=O)CC(C)C)C(C)=C[C@H]1O[C@@H]1[C@H](O)[C@@H](O)[C@@]2(C)[C@]12CO2`: “inactive”; `Cc1cc(-c2nnc3n2CCCCC3)c(C)n1-c1cccnc1`: “inactive”; `CCc1nn2c(=O)cc(N3CCN(C)CC3)nc2s1`: “inactive”.
As to `CC(=O)O[C@H]1C[C@]2(O)[C@@H]3CC[C@@H]4C[C@@H](O)CC[C@]4(C)[C@H]3CC[C@]2(C)[C@H]1c1ccc(=O)oc1`, the Potency entry is “inactive”.
Still for that read-out and setting: the result for `C[C@H]1O[C@@H](O[C@H]2CC[C@]3(C=O)C4CC[C@]5(C)[C@@H](C6=CC(=O)OC6)CC[C@]5(O)[C@@H]4CC[C@]3(O)C2)C[C@@H](O)[C@@H]1O` (stereo not given in full) reads “inactive”.
The same measure, in the same setting: next, `CCc1nn2c(=O)c(F)c(N3CCNCC3)nc2s1`: “inactive”; `CC(=O)O[C@H]1C[C@@H](C)O[C@H]2O[C@@H]3CC4CC[C@@H]5C(CC[C@]6(C)[C@@H](C7=CC(=O)OC7)CC[C@]56O)[C@@]4(C=O)C[C@H]3O[C@]21O` (stereo not given in full): “inactive”.
The same measure, in the same setting: the result for `Cc1cccc(NC(=O)N[C@H]2CN(C)c3ccccc3C(c3ccccc3)=N2)c1` reads “inactive”; that for `CCOc1ccc(CCNC(=O)c2ccccc2)cc1OCC`, “inactive”; that for `COC(=O)c1ccc(O)c2ncc(N3CCN(C)CC3)cc12`, “inactive”.
For the compound `COc1cccc(CNc2ccc(S(=O)(=O)Nc3cccc(-c4ccccc4)c3)cc2)c1O`, the Potency result is “inactive”.
